Here are results for 89 sequences from the supplement of paper PMC11417369.

Whole data set: some 25,000 sequences, median “ln(normalized median fluorescence intensity)” near 6.7, cut for the highest 2% near 10. The list comes from a sample in which the highest values are over-represented; it also holds similar and randomly drawn sequences.

The subject of the experiment is PfHDP1 homeodomain (GST-tagged). Description: gcPBM binding intensity (ln(normalized median fluorescence intensity)); higher = stronger DNA binding. An outline of the steps: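 An Agilent 4 × 180k array of primer-extended double-stranded 36-bp intergenic genomic probes, with negative controls, was incubated for 1 h with GST-tagged P. falciparum DNA-binding domains expressed in E. coli. Alexa488 anti-GST antibody detected bound protein, scanned at 488 nm. Binding intensity is the highest Masliner-normalised natural-log median intensity across replicate spots of either probe orientation.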
For the sequence “TCTACATATTAATTATGTACGAATTATTATTAGTAA [XGTACX_site6924]”, the “gcPBM binding intensity (ln)” value was found to be 6.03.
Next, “CATTTGCACACGCACACACACATAAAAAGAAAAATA [CACACA_site6297]”: 10.8; TGCAATTTAATATGAGTGCATATATTGAGAAAATAC: 9.36; “AATATATTGCACCATTGGACCTGAATAATTCTTCCA [CACACA_negctrl_site1071]”: 11.4.
Take “ATGTGTATATATTATTGTACATATATATATATATAT [XGTACX_site4627]”: the “gcPBM binding intensity (ln)” value came to 9.24.
On to “ATATTCTTCTAAAGGCGTACATCTACATTTATGAAA [XGTACX_site2145]”, for which the “gcPBM binding intensity (ln)” value came out at 6.28.
The same measure for “ATATATATATATATGTGTACACAAAAAATATTATAT [XGTACX_site5741]”: 9.26.
The same measure for “TGTATATATAAACATGCACACGTGGTTGTATATATA [CACACA_site9078]”: 8.31; for “TTTTAATTGTTTATTTGTACATATGTTTAATTATAT [XGTACX_site571]”: 6.79; for “TTCAAAATAAAAAATTCACACACATATATATATATA [CACACA_site8653]”: 9.22.
Next, “TAATGTACATAAACCGCACACATATAAAAAAATAAA [CACACA_site2851]”: 6.79.
“TTTTTACGTAAACAAAATAATTATATAATATTATTT [CACACA_negctrl_site1769]”: the “gcPBM binding intensity (ln)” value came out at 6.34.
The same measure for “TATATATATATTTTTTGTACATATTATATAATATAC [XGTACX_site5187]”: 8.42.
Next, “TATATTAAACTTTGCACACATAATTTAACTACAAAG [CACACA_site3441]”: 10.5; “CCCATGCATTTTTGCACACACATATATTTATAAATA [CACACA_site6785]”: 10.7; “ACAAGTATTCCTTTTGCACACCTTTCTGCACCTTAT [CACACA_site3873]”: 11.1.
Next, “TAACTTAATTTTAATGCACACAATTTATATATATAT [CACACA_site6022]”: 10.5; “TTTATGTATTTTTATGCACACATGCGTGGCTTATAT [CACACA_site4374]”: 10.4.
Take “AGTAAATAACACAAATATGAATGAAAAAAAAAATAT [GTGCAC_negctrl_site235]”: the “gcPBM binding intensity (ln)” value was found to be 6.82.
On to “TAAATATGCTCACAGATGCACTAACACATTTTTATA [GTGCAC_site9997]”, for which the “gcPBM binding intensity (ln)” value stood at 10.4.
Next, “AGAAAGAAGATATATACACACAAAAAAAGATATATA [CACACA_site6779]”: 6.75; “AAATAATTTATATATTGTACAAATATTAAATGCGAA [XGTACX_site3390]”: 7.16.
The same measure for “TTTATTTATTATTAAAGTACTAAATTATATTATTAT [XGTACX_site2565]”: 5.95; for “AATCTAATATAATGCACACATAAAAAAAAAATCAAA [CACACA_site2714]”: 10.2.
Regarding “AAAAAAAAAATATACACACACATATATATATATATA [CACACA_site3404]”, the “gcPBM binding intensity (ln)” value stood at 9.35.
Next, “TTTTAATTATATTATGCACACACAATTGGAAAAAAA [CACACA_site8598]”: 10.2.
Consider ATTTATATTAAAAGTGTGCACTTTTTTTTTTTTTTT, for which the “gcPBM binding intensity (ln)” value worked out at 8.1.
The same measure for “ATATATATATTTATATGTACATAATATAAAATTTCT [XGTACX_site3720]”: 7.7; for “TATATATATATAAGATGTACCCTTTGAAATAATAAT [XGTACX_site7215]”: 8.66; for “CATATAAAAATGTGCACACACACACCGATATATATT [CACACA_site4940]”: 10.8.
The same measure for “TTTAAAAATAAAAGTACACACATAAACATATTGCAC [CACACA_site6784]”: 7.47; for “ATAAAGCCATACAATACACACATTTTACATGGGGGT [CACACA_site9072]”: 7.27.
For the sequence “TATATATTATATATATGTACATATTGTTGTGTATAT [XGTACX_site767]”, the “gcPBM binding intensity (ln)” value worked out at 7.15.
The same measure for “ATTTATATTACCCTTGCATGTAGGTGCAATTTTTTT [TGCATGCA_site757]”: 10.5; for “TATACATATGAAAATACACACATACATACAGATATA [CACACA_site5002]”: 6.64; for “AATATTAACAATCGCACACATATTATTTTTCCAAAA [CACACA_site4982]”: 7.13.
In the case of “ATAAAAATATTATAAGCACACATATATATATATATA [CACACA_site8781]”, the “gcPBM binding intensity (ln)” value was 9.54.
Regarding “AGGCCTTTTAGTATTTCACACACGTAAATGTGTATA [CACACA_site8284]”, the “gcPBM binding intensity (ln)” value was determined as 6.43.
Turning to “AAATAAAAGGTTGAGAGTACATTTTTGTGTATGTAT [XGTACX_site5547]”, the “gcPBM binding intensity (ln)” value was found to be 6.49.
Take GCCAATAAAGATGTGGTGCATTATATATATATATAT: the “gcPBM binding intensity (ln)” value was found to be 10.7.
Regarding “TTATATTATTCGTGTGTGCACGATATTTCATAATTG [GTGCAC_site9767]”, the “gcPBM binding intensity (ln)” value was found to be 8.92.
Turning to “ATATAACGAATAATTACACACTATAAAAAAAGATCT [CACACA_site2862]”, the “gcPBM binding intensity (ln)” value came to 6.63.
The same measure for “TTTTTCTTAAAAAATTGTACACATATATATATATAT [XGTACX_site542]”: 9.21; for “AATTAACAAAGACACACACACACACGCACAAAAAAA [CACACA_site6388]”: 7.33.
Next, “AAGTTTAAAGGAATTACACAAACAAGCAAATATATA [CACACA_negctrl_site857]”: 6.92; “ATAAAATATAGGTATGCACACACATATACTTCTGTG [CACACA_site8398]”: 8.84; “TATATAATCGAGTGCACACACAAAAAAAAAGTGAAC [CACACA_site1483]”: 10.4.
As to “TCGTAGTTACTATGGCAAGAAAATAAACGGTCTTGT [GTGCAC_negctrl_site684]”, the “gcPBM binding intensity (ln)” value was determined as 6.6.
The same measure for “TGTGCCCAAAATTATGCACACACCTAAAATTAATTT [CACACA_site2914]”: 10.5; for “AATATAATATAATGCACACATAAACAAAAAAAAAAA [CACACA_site783]”: 10.5.
As for “AATTTAATATAATGCACACATAAAAAAAAAATCAAA [CACACA_site1]”, the “gcPBM binding intensity (ln)” value was 9.95.
The same measure for “ATTAAATGCAGTTCGGTGCATTAAGGTTATGATGAA [GTGCAC_site9883]”: 10.7; for “AATAATTTGGTCTTATCAAAAATTAAAAATAAATAA [XGTACX_negctrl_site430]”: 6.05.
The same measure for “TAGGTCATATTTTTTGCACACAAAAAAAAATATAAA [CACACA_site3380]”: 9.79; for AAACAATATTCTCAAGTGCAAAAAGAAAAAAGAAAT: 9.37; for “CTATTTTTATATTATTGTACGTTGTTATTATATATA [XGTACX_site1469]”: 6.79.
The same measure for “TTGCAACTCTTCAATCGTACACATTATTTATTATAT [XGTACX_site1377]”: 6.89; for “ATATGGATTATACATACATGCATACATACATACATA [TGCATGCA_site475]”: 6.58; for “ATATAATTACATTGATGTACACGAAATGATTAACAT [XGTACX_site5183]”: 6.43.
Consider “AAAAAAATCTCCAGTGTGCACAATCACATAATATAT [GTGCAC_site9833]”, for which the “gcPBM binding intensity (ln)” value was 10.8.
Next, “TAGATCATAACAATTGCACACATTTGCATTTATATT [CACACA_site1562]”: 10.1; “TTATTATGTATATATGCACACAATACCCAAAACAAC [CACACA_site80]”: 9.84.
The same measure for “TTTATAGTTTTTAATAGTACACATATTTTTAAGTAT [XGTACX_site5498]”: 6.38; for “TAAATAATAATAAATGTGCACAGGTATTAACAAAAA [GTGCAC_site9988]”: 10.6.
Regarding “TGCCCTAACCATACTACACACACTGCTCAAAATAGT [CACACA_site2219]”, the “gcPBM binding intensity (ln)” value came out at 7.09.
Regarding “ACATCAAGCAGACACACACACACACCCACCCACCCA [CACACA_site8012]”, the “gcPBM binding intensity (ln)” value was found to be 6.5.
Next, “TTATATTTATAAAATTGTATACCCCTTCTAACTTTC [CACACA_negctrl_site250]”: 6.7; “AATATATAGAAACACACACACAAAAAAAAAAAAAAA [CACACA_site1326]”: 6.47; “TTTTAAATATGCCATACACACTACTCTATAATAAAT [CACACA_site6987]”: 6.56.
Next, “AATGATACTTAGGGGCATGTCTCTGGGGGCATAACC [CACACA_negctrl_site591]”: 6.63; “TATTTTTATCAATTCACACATAAATATATTTATATG [CACACA_site5547]”: 6.57; “TATACATATGTATGCACACATACATACACATAGAAT [CACACA_site3480]”: 9.51.
The same measure for “GATAGACACGTGCACACATGCAATACTTTATTCAGT [TGCATGCA_site778]”: 10; for “TATGAATGCTTTTATGCACACGTACAAAAATATTAT [CACACA_site8851]”: 9.99.
“TAATACTTTTAATCTACACACGCTGAGACATGCTTT [CACACA_site1484]”: the “gcPBM binding intensity (ln)” value was determined as 6.14.
Next, “AAAATATAGGTATGCACACACATATACTTCTGTGCA [CACACA_site1409]”: 10; “ATGTCAAACATTTGCACACAAAAAAATAAAAATTAA [CACACA_site692]”: 10.6; “CTTTTATTGCTCTATATGCACACCTTAATTCTTCAT [CACACA_site2195]”: 10.5.
Next, “TAAACATAAATATGCACACATATACATATATTCATA [CACACA_site2667]”: 9.75; “ACGGACAATACGGAAACACACAAGTTATTTTATCAT [CACACA_site7310]”: 6.21; “GATTCATCTAAACACCGTACATATTATATATATATA [XGTACX_site6030]”: 8.65.
Next, “AGGATATGCAGACACACACACATATAGATTTATATA [CACACA_site7100]”: 6.6; “ATATATCTACAAATATGTACACACACACATATATAT [XGTACX_site1075]”: 6.9; “AATATAAATAAAAACACACACACACCCATATATATA [CACACA_site2267]”: 7.13.
As to “CAAAATGATATGACAACACACAACCTATAGTAAGAC [CACACA_site1287]”, the “gcPBM binding intensity (ln)” value is 6.91.
Next, “TTGGGTATTTTGTGCGCACACACATGCAAAAAGAAA [CACACA_site8299]”: 9.63; “TTCTTTTTCCAATTTGCACACCACAAAATTATATAT [CACACA_site2909]”: 10.6; “AAAATTTAATATAATGCACACATAAAAAAAAAAAAA [CACACA_site7923]”: 10.4.
The same measure for “AACTATATCATTTATTTTATTTTTTAAATACATTTA [CACACA_negctrl_site183]”: 6.19.
